Bioassay records deposited in PubChem by National Center for Advancing Translational Sciences (NCATS).
Hits are enriched below; roughly 2.4% of the tested compounds scored in any of these assays.
D2 antag: D2 dopamine receptor (human) antagonism; P14416; HEK293 TREx D2 cells, calcium flux, dopamine EC80; inhibition, % at 10 µM; hit rate 2% among 340,000; AID 485344; in the data active = inhibition above about 30%; inactive = below that, where a call was filed
Target sequence (P14416 whole entry, looked up): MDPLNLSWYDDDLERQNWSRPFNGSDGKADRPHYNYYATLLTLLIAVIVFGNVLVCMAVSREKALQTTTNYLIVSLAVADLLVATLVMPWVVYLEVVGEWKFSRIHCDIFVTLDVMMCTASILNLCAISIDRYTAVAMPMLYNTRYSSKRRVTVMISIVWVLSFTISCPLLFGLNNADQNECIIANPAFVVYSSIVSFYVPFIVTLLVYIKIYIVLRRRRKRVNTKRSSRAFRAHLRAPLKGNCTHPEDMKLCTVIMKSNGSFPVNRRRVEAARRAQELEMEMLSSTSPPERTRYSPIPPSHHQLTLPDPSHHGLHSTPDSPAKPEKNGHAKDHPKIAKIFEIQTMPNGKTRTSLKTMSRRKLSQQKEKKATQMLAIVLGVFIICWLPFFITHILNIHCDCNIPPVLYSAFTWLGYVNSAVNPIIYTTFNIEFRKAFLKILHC
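Cells plated overnight at 30 C with tetracycline; no-wash calcium dye, 30–90 min RT; 10 s baseline; compound pinned; 180 s read; EC80 dopamine added; another 180 s read.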
D2 ag-1: agonists of human D2 dopamine receptor; P14416; HEK293 T-REx D2 cells, calcium flux agonist mode; activation, % at 2 µM; hit rate 0.53% among 340,000; AID 485358;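 active = activation over 3 SD above normal in the single-dose calcium agonist read, cut at about 30% in these data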
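HEK293 Trex D2 cells, tetracycline-induced, o/n 30 C 5% CO2; no-wash Ca dye, RT 30–90 min; 10-cycle baseline, 23 nl cpd added, kinetic Ca read 180 s; agonist hits = positive Ca response.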
D2 ag-2: activates the human D2 dopamine receptor | P14416 | DiscoveRx PathHunter D2 beta-arrestin, luminescence, 90 min; 100% = 57 uM dopamine signal | activation, % (concentration not given with the values) | hit rate 0.084% among 360,000; in the data active = activation above about 40%; inconclusive = between about 15% and that limit
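Agonist mode: compounds alone added to overnight-plated D2 PathHunter cells for 90 min at 37 C, with 57 uM final dopamine (EC100) defining full response. Beta-arrestin recruitment detected by chemiluminescent reagent, read after 1 h at ambient temperature.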
D2 PAM-1: potentiates the human D2 dopamine receptor allosterically | hit rate 0.23% among 360,000 | potentiation, % (no concentration beside the values) | P14416 | DiscoveRx D2 beta-arrestin cells, luminescence, 90 min; 100% = 57 uM dopamine signal | AID 624464; in the data active = potentiation above about 50%; inconclusive = mostly about 30% to 49%
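PathHunter D2 cells, attached overnight at 37 deg C, received compound in DMSO plus dopamine at EC20 (50 nM final) for 90 min at 37 deg C. Beta-arrestin recruitment was read as luminescence after 1 h with detection reagent at ambient temperature.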
D2 PAM-2: positively modulates the human D2 dopamine receptor allosterically; AID 485347; P14416; hit rate 0.34% among 340,000; HEK293 T-REx D2, calcium flux, EC20 dopamine potentiation; potentiation, % at 10 µM;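 active = potentiation over 3 SD above the plate norm, cut at about 30% in these data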
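Potentiation of an EC20 dopamine calcium response is measured in a force-coupled, tetracycline-inducible Hek293 Trex D2 line. Compound-only kinetic reads over 180 s flag agonists before dopamine addition.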
Hits are given with their value; i = inactive; ? = inconclusive; nt = no result shown; ! = not confirmed by another sample.

SMILES	D2 antag	D2 ag-1	D2 ag-2	D2 PAM-1	D2 PAM-2
Cc1c(C(=O)NCc2cccc(Cl)c2)sc2ncnc(N(C)C3CCCCC3)c12	nt	i	nt	nt	i
Cc1nnc(SCc2cc(=O)oc3cc(O)ccc23)n1Cc1ccccc1	30	i	i	i	i
CC(C)C(=O)NC(C)C(c1cccs1)N1CCOCC1 (configuration not stated)	i	i	i	i	i
CN1CCC(=C2c3ccccc3CCc3sccc32)CC1	86.2	i	i	i	i
Nc1ccc2nc(CCc3ccccc3)[nH]c2c1	i	i	i	i	i
CCOc1ccc(CNC(=O)c2c(C)nn(-c3ccc(F)cc3)c2-n2cccc2)cc1	nt	i	nt	nt	i
Cc1cc(=O)oc2cc(OCC(O)CN3CCN(c4ccc(F)cc4)CC3)ccc12 (configuration not stated)	76	73	?	i	i
COc1cc(S(=O)(=O)N2CCC(c3nc4ccccc4s3)CC2)ccc1S(=O)(=O)N1CC(C)CC(C)C1 (configuration not stated)	i	i	i	i	34.0
Cc1ccc(S(=O)(=O)Nc2cc(=O)[nH]c3c2CCC3)cc1	37	i	i	i	i
CCn1c(SCC(N)=O)nc2ccccc2c1=O	37.2	i	i	i	i
COc1ccc(CCNCC(=O)Nc2c(C)cc(C)cc2C)cc1OC	45	i	i	i	i
CC1C2CC(C/C2=N/NC(=O)c2cccs2)C1(C)C (configuration not stated)	i	i	i	i	i
COc1ccccc1C(=O)NNC(=O)c1ccc(O)cc1	nt	nt	i	i	nt
COc1ccc(CCN(Cc2cc3cccc(C)c3[nH]c2=O)C(=O)NC2CCCCC2)cc1OC	31.3	i	i	i	i
CCCN(CCC)C(=O)Cn1c(=O)n(Cc2ccc(C(=O)NCCc3ccc(Cl)cc3)cc2)c(=O)c2ccccc21	nt	i	nt	nt	i
CNC(=S)NC1CC2CCCC(C1)N2Cc1ccco1 (configuration not stated)	i	i	i	i	i
Cc1ccc(NC(=O)c2ccc(CNS(=O)(=O)c3ccc4c(c3)C(C)(C)C(=O)N4C)cc2)cc1F	nt	i	nt	nt	nt
COC(=O)c1[nH]c2cccc(OC)c2c1NC(=O)CCN1CCC(C(N)=O)CC1	i	i	nt	nt	i
CCS(=O)(=O)c1ccc(O)c(NC(=O)/C=C/c2ccccc2)c1	i	i	i	i	i
C=CCc1ccccc1OCCNCc1ccccc1	69.0	i	i	i	i
Cc1ccc2[nH]c3c(c2c1)CCCC3=O	i	i	i	i	i
Cc1cccc(Cc2c(C)nc3nc(SCC(=O)O)nn3c2C)c1	i	i	i	i	47
CCN(Cc1ccccc1)C(=O)Cn1c(=O)n(-c2cccc(C)c2)c(=O)c2c1c1cc(OC)ccc1n2C	nt	i	nt	nt	i
CCN(CC(=O)Nc1ccc(NC(C)=O)cc1)C(=O)/C=C/c1ccco1	i	i	i	i	i
CN(C)CCCN1c2ccccc2CCc2ccccc21	60	i	i	i	i
SMILES	D2 antag	D2 ag-1	D2 ag-2	D2 PAM-1	D2 PAM-2
COc1cc(NS(=O)(=O)c2ccc(NC(=O)/C=C/c3ccc([N+](=O)[O-])cc3)cc2)ncn1	i	i	i	102	i
CCC(CC)C(=O)Nc1nnc(S(=O)(=O)N2CCCCCC2)s1	32	i	i	i	i
Cc1ccc(CN2CCC(NC(=O)c3ccccc3)CC2)cc1	90	i	i	i	i
CCOc1ccc(S(=O)(=O)N2CCCCC2)cc1NC(=O)Cc1ccc(OC)cc1	nt	nt	i	i	nt
Cc1cc(N2CCCC2)ccc1/C=C1/C(=O)N(C)C(=S)N1C	59.5	i	i	i	i
COCC(=O)Nc1ccc(OC)c(Cl)c1	36.6	i	i	i	i
Cc1ccc(-c2noc(-c3ccc(NC4CCCC4)c([N+](=O)[O-])c3)n2)cc1	nt	nt	nt	nt	i
COc1ccc(NS(=O)(=O)c2ccc3[nH]c4c(c3c2)CCCC4)cc1OC	nt	i	nt	nt	i
O=C(C1CCC1)N1CCc2cc(S(=O)(=O)NCCN3CCN(c4ccccc4F)CC3)ccc21	52.7	67.8	?	i	i
COc1ccc(C(=O)O/N=C(\N)c2ccccc2)cc1OC	i	i	i	?	i
CN(C)CC/C=C1\c2ccccc2Sc2ccc(Cl)cc21	85	i	i	i	i
CC(C)c1cnc2c(c1SCC(=O)Nc1ccc(C(N)=O)cc1)c(=O)n(C)c(=O)n2C	nt	nt	nt	nt	i
Cc1cc(=O)[nH]c(N/N=C/c2ccc(-c3ccc(F)cc3)o2)n1	48.3	i	i	i	i
OC(COCc1ccccc1)CN1CCc2ccccc2C1 (configuration not stated)	47	i	i	i	i
Cc1ccc(-n2nnnc2SCc2ccc(C(=O)O)cc2)cc1C	30.3	i	i	i	i
Cc1nn(CC(C)C)c(=S)[nH]c1=O	31.6	i	i	i	i
COc1ccc(-c2cc(C(=O)N3CCOCC3)no2)cc1	34.6	i	i	i	i
c1ccc(N2CCN(c3nc(-c4cccs4)nc4ccccc34)CC2)cc1	nt	nt	i	i	i
COCCn1c(=O)[nH]c2cc(C(=O)OC)ccc2c1=O	i	i	i	i	i
O=S(=O)(Nc1cccc(S(=O)(=O)N2CCOCC2)c1)c1cccs1	i	31.6	i	i	i
CN(C)S(=O)(=O)c1cccc(NC(=O)CNCC2CCCCC2)c1	55.4	i	i	i	i
CCOC(=O)C1=C(O)C(=O)N(c2ccc(S(N)(=O)=O)cc2)C1c1cccc([N+](=O)[O-])c1 (configuration not stated)	i	i	i	i	i
CC(=O)Nc1cc2c(cc1C(=O)c1ccc(C)cc1)OCCO2	34	i	i	i	i
C=CCc1ccccc1OCC(O)CN1CCN(c2ccccc2OC)CC1 (configuration not stated)	i	i	i	i	i
CSc1ncc(C(=O)NCc2ccc(Cl)cc2)c(C(F)(F)F)n1	nt	nt	nt	nt	i
COc1cc(OC)c(OC)cc1CNc1sc2c(c1C(=O)Nc1ccccc1OC)CCC2	nt	i	nt	nt	nt
Cc1cccc(C(=O)Nc2cccc(C(=O)N/N=C/c3ccc4c(c3)OCO4)c2)c1	37	i	i	i	i
COc1cc(-c2noc(CN3CCN(c4cccc(Cl)c4)CC3)n2)cc(OC)c1OC	nt	i	nt	nt	i
CCOc1ccc(NC(=O)c2sccc2-n2cccc2)cc1	i	i	i	i	65
COc1ccc(/C=C/c2ccncc2)c2ccccc12	44.6	i	i	i	i
